In PubChem BioAssay (NCI) one finds growth data, which are given here for 40 molecules.

Compounds without any hit were thinned out: in the full panel of roughly 83,000, 20% have a hit.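 Cells were grown in 96-well plates and exposed to the test compound at a single concentration for 48 hours; results are reported as percent growth, with values below 10 considered active.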 Activity calls are given as the source filed them.

The test system of the assay is COLO 205 colon. The experiment in a line: NCI-60 one-dose screen, 48 h (100 = growth as untreated, 0 = no growth, -100 = all killed). The settings on record: 10 µM unless noted. As for the experimental part:
Cells are grown in 96 well plates and exposed to the test compound for 48 hours. Compounds are tested at a single concentration, which is 10^-5 M for most compounds. The reported endpoint is percent growth (GI% or GIPRCNT), where numbers from 0 - 100% represent growth inhibition, and numbers from -100% - 0 represent cell death. For example, a value of 40 represents 60% growth inhibition. A value of 0 means no net growth occurred over the course of the experiment. A value of -40 indicates 40% of cells at the beginning of the experiment died by the end of the experiment. A value of -100 means all cells are dead at the end of the experiment.
NCI-60 Human Tumor Cell Lines Screen was performed using the standard one-dose NCI protocol, which is described in more detail at https://dtp.cancer.gov/discovery_development/nci-60/default.htm.
Compounds with GIPRCNT values below 10 were considered active. Activity score was based on GIPRCNT using the following formula: […]
Score is 0 for GIPRCNT values of 100 or above, 50 for GIPRCNT values of 0, and 100 for GIPRCNT values of -100.
In the case of `O=C1/C(=C\c2cccn2Cc2ccc(F)cc2)c2ccccc2N1c1c(Cl)cccc1Cl`, the growth was 84.9% (inactive).
Regarding `Cc1n(Cc2ccc3ccccc3n2)cc[n+]1Cc1ccc2ccccc2c1`, the growth was -38.4% (active).
On to `C[C@]12CCc3nc(Nc4ccc(O)cc4)sc3C1=CC[C@@H]1[C@@H]2CC[C@]2(C)/C(=N/NC(N)=S)CC[C@@H]12`, for which the growth is -40.5% (active).
Under `Cc1cc(O)c(C2=NN(c3ccc(S(N)(=O)=O)cc3)C(c3ccc(Cl)cc3)C2)c(C)c1Cl` (stereo not given) stands 30.8% (inactive); under `COc1ccc(/C=c2\c(=O)n(-c3ccccc3)c3nn4c(n23)=NNC42CCCCC2)cc1`, 105% (inactive).
As to `CSCCC1NC(=O)C(C(C)=Nc2ccccc2)=C1O` (stereo not given), the growth is 105% (inactive).
Under `Cc1ccc(NC(=O)c2[nH]c(SCCN(C)C)nc2-c2ccc(F)cc2)cc1C#Cc1cnc2cccnn12` stands 81.1% (inactive); under `NC(N)=N/N=C/c1ccccc1`, 99.9% (inactive).
For the molecule `COc1ccc(-c2nnc(SCC(=O)Nc3ccc(C(=O)/C=C/c4ccc(Cl)cc4)cc3)n2-c2ccccc2)cc1`, the growth is 107% (inactive).
As for `CCCCCCCCNC(C)C(O)c1ccc(SC(C)C)cc1` (stereo not given), the growth is 4.17% (active).
Regarding `COc1cc(/C=C/C(=O)c2c(C)nc3ccccc3c2C)ccc1OCCCOc1cc2c(cc1OC)C(=O)N1CCC[C@H]1C=N2`, the growth was -85.9% (active).
Under `Cc1nc2c(-c3cnc(N)nc3)nc(N3CCOCC3)nc2n1C(C)C` stands -2.93% (active); under `COc1cc2nccc(Oc3ccc(NC(=O)C4(C(=O)Nc5c(F)cc(F)cc5F)CC4)cc3)c2cc1Oc1ccc(N)cn1`, 44.3% (inactive); under `C1=C\CCCCN2CC[C@H]3[C@H](CCCC/C=C\CCCN4C[C@@H](CCCCC/1)C[C@@H]3C4)C2`, -64.3% (active).
The result for `Cc1ccc(C2CC(c3cccs3)=NN2c2ccc(S(N)(=O)=O)cc2)s1` (stereo not given) reads -75.1% (active); that for `CO[C@@]12[C@@H]3NC3CN1C1=C(C(=O)C(N)=C(C)C1=O)[C@@H]2COC(N)=O` (stereo not given in full), -0.289% (active).
With `CCCCCCCCCCCCCC(=S)NCCCC[C@H](NC(=O)OCc1ccccc1)C(=O)Nc1ccccc1`, the growth is 55.6% (inactive).
Under `CC(=O)c1cc(C(=O)c2ccc3c(c2)Sc2ccccc2N3)c2c(C)cccn12` stands -43.7% (active).
As for `O=NN(CC(=O)NNc1ccccc1)CC(=O)NNc1ccccc1`, the growth was 68.6% (inactive).
Under `NC(N)=N/N=C\c1cccc(OCc2ccccc2)c1` stands -70.9% (active).
As for `Fc1ccc2nc(-c3ccc(-c4noc(-c5ccc(Cl)cc5)n4)cc3)[nH]c2c1`, the growth is 116% (inactive).
In the case of `C=C1NC(=O)C(C(C)CC)NC(=O)C2CSCC(NC(=O)CCC(=O)O)C(=O)NC(Cc3ccccc3)C(=O)NC(C)C(=O)NC(CC(C)CC)C(=O)NC(C(=O)NC(Cc3ccccc3)C(=O)N3CCCC3C(=O)N2)C(C)OC(=O)C(CO)NC(=O)C(C(O)COC)N(C)C(=O)C(C(C)C)NC(=O)C(CC(C)CC)NC1=O` (stereo not given), the growth was -44.7% [6 µM] (active).
In the case of `Cc1cc2nc3c(=O)[nH]c(=O)nc-3n(CC=O)c2cc1C`, the growth was 128% (inactive).
On to `COc1ccc(/C=C(/C(=O)N2CCN(c3ccccc3)CC2)c2cc(OC)c(OC)c(OC)c2)cc1N`, for which the growth is -21.2% (active).
The result for `C=CCn1c(SCC(=O)Nc2ccc(/C(C)=N\O)cc2)nnc1-c1cc(-c2ccc(Cl)cc2)nc2ccccc12` reads 27.8% (inactive); that for `C/C(=N\NC(=S)N1CCCCC1)c1ccccn1`, -14% (active); that for `O=C(Nc1ccc2[nH]c3ccccc3c2c1)c1ccccc1Cl`, 14% (inactive).
The result for `COc1ccc2nc(NC(=O)/C(=C/c3cc(OC)c(OC)c(OC)c3)c3ccc(OC)c(OC)c3)sc2c1` reads 104% (inactive); that for `COc1ccc(C(=O)C(C#N)c2cc(OC)c(OC)c(OC)c2)cc1` (stereo not given), 106% (inactive).
In the case of `CCCCCCCCCCC(C(O)c1ccccc1)N1CCCCC1` (stereo not given), the growth was -76.3% (active).
The result for `COc1ccc(C2CC(c3ccc(Nc4ccnc5cc(Cl)ccc45)cc3)=NN2c2ccccc2)cc1` (stereo not given) reads 86.5% (inactive); that for `COc1cc2nccc(Oc3ccc(NC(=O)C4(C(=O)Nc5ccc(F)cc5)CC4)cc3)c2cc1Oc1ccc(N)cn1`, 8.91% (active).
Consider `Oc1c(-c2cc(C(F)(F)F)[nH]n2)cc(Cl)c(OCc2ccc(Cl)cc2)c1-c1ccc(Cl)c(C(F)(F)F)c1`, for which the growth is -38.8% (active).
Under `Cc1cc(C)c2c(n1)sc1c(Nc3ccc(O)cc3)ncnc12` stands 33% (inactive).
For the molecule `CCCCN(CCCC)CCC(=O)c1ccc(OC)c2ccccc12`, the growth was 60.1% (inactive).
Consider `COc1ccc(Br)c2ccccc12`, for which the growth was 120% (inactive).
Take `O=C(NNC(=S)Nc1ccccc1)c1ccc(Nc2ncnc3c2cnn3-c2cccc(Br)c2)cc1`: the growth is 103% (inactive).
`COc1ccc(/C=C/C(=O)c2ccc(NC(=O)CSc3nnc(-c4ccc(OC)cc4)n3-c3ccccc3)cc2)cc1`: the growth was 107% (inactive).
For the molecule `COc1ccccc1/C=N\NC(=S)Nc1ccc(F)cc1`, the growth is 91.9% (inactive).
As to `OC(c1cc(-c2ccc(C(F)(F)F)cc2)nc(-c2ccc(C(F)(F)F)cc2)c1)C1CCCCN1` (stereo not given), the growth was -79.6% (active).
